Laboratory results as given in PubChem BioAssay (Tox21).
“And” between values parts separate entries of the source, which are not always exact repeats. Identical values can stand only once. The source made the active and inactive calls. Where a call stands in place of a potency, no number is given. Unless noted, calls follow the shape of the dose curve; as a rule, active = well fitted curve in the direction sought with a large enough effect in the repeat runs; inconclusive = weak or mixed curves; inactive = no such curve, though single readings can be large; an effect the other way counts as inactive or inconclusive.

Tests used:
[1] = qHTS assay to identify small molecule antagonists of the thyroid receptor (TR) signaling pathway - cell viability counter screen (AID 743064); also: nearly all actives have a fitted effect of over 50% in size
Method in brief: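 Same-well viability check: GH3.TRE-Luc cells stimulated with 1 nM T3 alongside test compound for 23.5 h, followed by CellTiter-Fluor fluorescence.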

[2] = qHTS assay to identify small molecule antagonists of the estrogen receptor alpha (ER-alpha) signaling pathway - cell viability counter screen (AID 743074; calls by dose curve;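 also: HEK293 cells carrying ER-alpha-UAS-bla reporter stimulated with 17beta-estradiol; nearly all actives have a fitted effect of over 45% in size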; also: potency is read from the fitted curve at half-maximal effect)
[3] = qHTS assay to identify small molecule antagonists of the estrogen receptor alpha (ER-alpha) signaling pathway using the BG1 cell line - cell viability counter screen (AID 743081);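 also: compound given together with 17beta-estradiol as the ER stimulus; nearly all actives have a fitted effect of over 45% in size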
Aromatase (Homo sapiens) = Aromatase (Homo sapiens) (UniProt P11511); experiment: qHTS assay to identify aromatase inhibitors (AID 743083); also: nearly all actives have a fitted effect of over 55% in size; also: potency is read from the fitted curve at half-maximal effect
Sequence of Aromatase (Homo sapiens) (P11511 whole entry, looked up): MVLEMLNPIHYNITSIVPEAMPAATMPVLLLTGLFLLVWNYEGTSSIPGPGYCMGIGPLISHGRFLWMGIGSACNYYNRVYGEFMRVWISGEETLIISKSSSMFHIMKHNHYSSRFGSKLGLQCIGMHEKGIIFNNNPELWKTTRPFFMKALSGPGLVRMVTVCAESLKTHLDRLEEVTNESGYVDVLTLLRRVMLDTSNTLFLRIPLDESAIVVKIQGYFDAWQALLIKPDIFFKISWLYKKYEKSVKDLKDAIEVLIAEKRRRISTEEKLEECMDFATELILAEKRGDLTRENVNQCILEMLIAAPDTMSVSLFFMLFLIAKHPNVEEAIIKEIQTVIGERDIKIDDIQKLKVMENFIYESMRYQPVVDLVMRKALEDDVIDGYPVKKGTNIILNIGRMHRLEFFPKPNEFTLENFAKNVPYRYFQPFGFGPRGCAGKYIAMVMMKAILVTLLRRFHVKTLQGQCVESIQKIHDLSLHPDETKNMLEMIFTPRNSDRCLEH

[4] = qHTS assay to identify aromatase inhibitors - cell viability counter screen (AID 743084);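 also: cells stimulated with testosterone during compound exposure; nearly all actives have a fitted effect of over 55% in size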
[5] = biological target: Aryl hydrocarbon receptor (Homo sapiens) (UniProt P35869); experiment: qHTS assay to identify small molecule that activate the aryl hydrocarbon receptor (AhR) signaling pathway (AID 743085); also: nearly all actives have a fitted effect of over 15% in size; also: potency is read from the fitted curve at half-maximal effect;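 as to activation: HG2L7.5c1 human HepG2 liver cells with stably integrated DRE-driven firefly reporter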
Sequence of Aryl hydrocarbon receptor (Homo sapiens) (P35869 whole entry, looked up): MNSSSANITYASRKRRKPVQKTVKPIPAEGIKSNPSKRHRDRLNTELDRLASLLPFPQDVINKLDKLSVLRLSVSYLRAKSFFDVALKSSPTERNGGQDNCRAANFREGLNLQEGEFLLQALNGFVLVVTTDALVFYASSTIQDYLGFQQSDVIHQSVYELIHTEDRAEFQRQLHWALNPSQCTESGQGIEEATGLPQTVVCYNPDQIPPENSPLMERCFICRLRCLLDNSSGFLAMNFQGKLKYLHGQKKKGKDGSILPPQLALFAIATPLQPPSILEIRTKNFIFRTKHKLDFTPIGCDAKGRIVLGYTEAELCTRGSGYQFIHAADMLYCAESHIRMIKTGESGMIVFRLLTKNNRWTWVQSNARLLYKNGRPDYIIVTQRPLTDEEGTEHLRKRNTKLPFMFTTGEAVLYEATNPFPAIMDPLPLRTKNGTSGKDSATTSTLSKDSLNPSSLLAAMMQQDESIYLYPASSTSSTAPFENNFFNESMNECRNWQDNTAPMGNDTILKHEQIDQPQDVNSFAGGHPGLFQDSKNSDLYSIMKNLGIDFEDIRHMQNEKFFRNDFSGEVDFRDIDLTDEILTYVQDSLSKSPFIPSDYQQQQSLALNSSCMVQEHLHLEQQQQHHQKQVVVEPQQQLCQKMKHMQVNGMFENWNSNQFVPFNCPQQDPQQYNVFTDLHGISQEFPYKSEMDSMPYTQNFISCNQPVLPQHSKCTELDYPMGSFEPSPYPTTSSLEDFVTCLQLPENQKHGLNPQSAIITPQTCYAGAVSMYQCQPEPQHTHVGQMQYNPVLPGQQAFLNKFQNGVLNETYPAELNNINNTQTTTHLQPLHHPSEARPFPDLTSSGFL
Method in brief: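 Reporter assay in engineered HepG2 line HG2L7.5c1, whose plasmid carries twenty dioxin responsive elements upstream of firefly luciferase. Treatment lasted 24 h at 37C; ONE-Glo luminescence gauged induction.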

[6] = qHTS assay to identify small molecule that activate the aryl hydrocarbon receptor (AhR) signaling pathway - cell viability counter screen (AID 743086);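 also: HepG2 liver cells carrying the AhR DRE luciferase reporter; nearly all actives have a fitted effect of over 45% in size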
Method in brief: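 HepG2-AhR-luc (HG2L7.5c1) cells, 4000/well, treated 24 h at 37 C with compound; viability measured as CellTiter-Fluor fluorescence after 30 min in the same wells as the luciferase read.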

[7] = biological target: Peroxisome proliferator-activated receptor gamma (Homo sapiens) (UniProt P37231); experiment: qHTS assay to identify small molecule agonists of the peroxisome proliferator-activated receptor gamma (PPARg) signaling pathway (AID 743094; active = well fitted activation curve with a large enough effect in the signal ratio in the repeat runs, not every such curve was filed as active; inconclusive = weak or mixed curves, or effect the other way; inactive = no such curve, though single readings can be large or run the other way; the % refers to the signal ratio)
Sequence of Peroxisome proliferator-activated receptor gamma (Homo sapiens) (P37231 whole entry, looked up): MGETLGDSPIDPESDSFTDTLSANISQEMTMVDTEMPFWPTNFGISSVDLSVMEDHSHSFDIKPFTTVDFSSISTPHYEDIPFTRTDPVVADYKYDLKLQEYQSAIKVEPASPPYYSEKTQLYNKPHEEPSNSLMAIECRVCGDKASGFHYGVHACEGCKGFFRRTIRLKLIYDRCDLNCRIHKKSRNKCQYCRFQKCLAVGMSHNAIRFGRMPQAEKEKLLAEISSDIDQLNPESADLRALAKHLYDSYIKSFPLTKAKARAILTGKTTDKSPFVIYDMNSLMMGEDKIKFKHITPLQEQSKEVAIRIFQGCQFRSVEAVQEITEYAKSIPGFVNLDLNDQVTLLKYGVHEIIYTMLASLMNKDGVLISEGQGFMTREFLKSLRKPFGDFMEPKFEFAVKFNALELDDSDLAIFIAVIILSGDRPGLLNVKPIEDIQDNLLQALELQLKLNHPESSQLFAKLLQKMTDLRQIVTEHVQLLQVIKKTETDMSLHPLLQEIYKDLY
Method in brief: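 Beta-lactamase FRET fluorescence was the read-out after a 1 h room-temperature substrate step, following 17 h compound treatment at 37C of HEK293H cells expressing a UAS-driven bla reporter responsive to PPARg.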

[8] = biological target: Peroxisome proliferator-activated receptor gamma (Homo sapiens) (UniProt P37231); experiment: qHTS assay to identify small molecule antagonists of the peroxisome proliferator-activated receptor gamma (PPARg) signaling pathway (AID 743191; calls by dose curve; also: nearly all actives have a fitted effect of over 30% in size; also: potency is read from the fitted curve at half-maximal effect)
Method in brief: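 GeneBLAzer PPARg UAS-bla HEK293H cells, 5 h post-plating, exposed to compounds 17 h at 37C. LiveBLAzer B/G FRET substrate added for 1 h at room temperature; beta-lactamase reporter read by fluorescence intensity.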

[9] = qHTS assay to identify small molecule antagonists of the peroxisome proliferator-activated receptor gamma (PPARg) signaling pathway - cell viability counter screen (AID 743194); settings: Potency: co-treated with 50 nM rosiglitazone unless noted; also: nearly all actives have a fitted effect of over 55% in size; also: potency is read from the fitted curve at half-maximal effect
Method in brief: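 Cytotoxicity counter screen in PPARg-bla HEK293H cells, same wells as reporter assay. Compounds plus 50 nM rosiglitazone (final) for 17 h at 37 C, then viability read by CellTiter-Glo luminescence.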

[10] = qHTS assay for small molecule agonists of the antioxidant response element (ARE) signaling pathway (AID 743202; active = well fitted activation curve with a large enough effect in the signal ratio in the repeat runs, not every such curve was filed as active; inconclusive = weak or mixed curves, or effect the other way; inactive = no such curve, though single readings can be large or run the other way; the % refers to the signal ratio; also: potency is read from the fitted curve at half-maximal effect)
Method in brief: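 ARE-bla HepG2 cells (beta-lactamase reporter under the antioxidant response element), plated 5 hours, then exposed to compounds 16 hours at 37 C. LiveBLAzer B/G FRET substrate added for 2 hours at room temperature; fluorescence intensity read.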

[11] = qHTS assay for small molecule agonists of the antioxidant response element (ARE) signaling pathway - cell viability counter screen (AID 743203; calls by dose curve; also: nearly all actives have a fitted effect of over 55% in size; also: potency is read from the fitted curve at half-maximal effect)
Method in brief: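 HepG2 cells carrying ARE-driven beta-lactamase; 2,000 cells/well; 5 hrs plating; compound pinned from DMSO; 16 hrs 37C/5% CO2; CellTiter-Glo added; 30 min RT; luminescence.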

[12] = qHTS assay for small molecule activators of the heat shock response signaling pathway - cell viability counter screen (AID 743209); also: nearly all actives have a fitted effect of over 50% in size; also: potency is read from the fitted curve at half-maximal effect
Method in brief: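 Luminescence from CellTiter-Glo, added after the beta-lactamase FRET read, gave the viability signal. Cells were HSE-bla HeLa treated with DMSO-dissolved compounds for 5 h at 37 C following overnight plating.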

[13] = qHTS assay for small molecule activators of the heat shock response signaling pathway (AID 743210; active = well fitted activation curve with a large enough effect in the signal ratio in the repeat runs, with a control signal flat, not every such curve was filed as active; inconclusive = weak or mixed curves; the % refers to the signal ratio)
Method in brief: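 HSE-bla HeLa cells (beta-lactamase reporter under heat shock response elements), plated overnight, then exposed to compounds 5 h at 37 C; LiveBLAzer B/G FRET substrate added, 2.5 h at room temperature, fluorescence intensity read.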

[14] = qHTS assay to identify small molecule antagonists of the thyroid receptor (TR) signaling pathway (AID 743065); also: nearly all actives have a fitted effect of over 55% in size; also: potency is read from the fitted curve at half-maximal effect
Method in brief: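 GH3.TRE-Luc rat pituitary cells (two TREs driving luciferase) were dosed with compound, then stimulated with 1 nM T3 (final) for 23.5 h at 37 C. ONE-Glo luminescence was the read-out, with CellTiter-Fluor fluorescence as the cytotoxicity counter-screen.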

[15] = test system: thyroid hormone receptor (rat, GH3 cells); experiment: qHTS assay to identify small molecule agonists of the thyroid receptor (TR) signaling pathway (AID 743066; calls by dose curve)
[16] = biological target: Estrogen receptor (Homo sapiens) (UniProt P03372); experiment: qHTS assay to identify small molecule antagonists of the estrogen receptor alpha (ER-alpha) signaling pathway (AID 743069; active = well fitted curve in the direction sought with a large enough effect in the signal ratio in the repeat runs, not every such curve was filed as active; inconclusive = weak or mixed curves, or effect the other way; inactive = no such curve, though single readings can be large or run the other way; the % refers to the signal ratio)
Sequence of Estrogen receptor (Homo sapiens) (P03372 whole entry, looked up): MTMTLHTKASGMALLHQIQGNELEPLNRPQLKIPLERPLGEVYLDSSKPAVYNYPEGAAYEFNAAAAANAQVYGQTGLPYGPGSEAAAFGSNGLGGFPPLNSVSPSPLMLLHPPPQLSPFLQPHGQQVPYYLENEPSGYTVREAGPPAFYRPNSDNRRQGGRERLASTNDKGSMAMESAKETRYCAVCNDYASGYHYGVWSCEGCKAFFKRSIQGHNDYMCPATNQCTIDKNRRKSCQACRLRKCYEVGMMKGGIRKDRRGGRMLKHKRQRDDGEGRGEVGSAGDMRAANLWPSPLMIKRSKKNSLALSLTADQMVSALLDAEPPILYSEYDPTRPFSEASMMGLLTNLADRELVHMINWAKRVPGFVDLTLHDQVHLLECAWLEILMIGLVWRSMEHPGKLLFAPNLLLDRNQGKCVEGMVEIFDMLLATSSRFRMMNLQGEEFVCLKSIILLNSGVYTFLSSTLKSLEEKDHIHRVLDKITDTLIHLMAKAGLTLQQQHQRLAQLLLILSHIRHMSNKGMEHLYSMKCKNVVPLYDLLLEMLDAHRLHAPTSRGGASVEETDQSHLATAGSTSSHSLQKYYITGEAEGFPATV
Method in brief: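 HEK293 ER-alpha-UAS-bla GripTite cells, held overnight in 2% charcoal-stripped FBS, 5,000 cells/well, preincubated 4 h, then compound plus 17beta-estradiol for 18 h at 37C. Beta-lactamase read by LiveBLAzer B/G FRET substrate, 2 h at room temperature.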

[17] = qHTS assay to identify small molecule antagonists of the estrogen receptor alpha (ER-alpha) signaling pathway using the BG1 cell line (AID 743080; calls by dose curve;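 also: BG1 cells stimulated with 17beta-estradiol alongside compound; nearly all actives have a fitted effect of over 25% in size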; also: potency is read from the fitted curve at half-maximal effect)
Method in brief: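 Endogenous full-length ER-alpha in BG1-Luc-4E2 cells drives a stably integrated 4×ERE luciferase gene; compounds were tested against 17beta-estradiol over 21.5 h, with luminescence and multiplexed viability fluorescence recorded.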

[18] = biological target: Estrogen receptor (Homo sapiens) (UniProt P03372); experiment: qHTS assay to identify small molecule agonists of the estrogen receptor alpha (ER-alpha) signaling pathway (AID 743075; calls by dose curve; also: potency is read from the fitted curve at half-maximal effect)
[19] = biological target: Estrogen receptor (Homo sapiens) (UniProt P03372); experiment: qHTS assay to identify small molecule agonists of the estrogen receptor alpha (ER-alpha) signaling pathway using the BG1 cell line (AID 743079); settings: BG1Luc4E2 cells, ERE-luciferase agonist, 22 h; activation: at 70.3 µM (top of the series); also: nearly all actives have a fitted effect of over 20% in size; also: potency is read from the fitted curve at half-maximal effect

Compound	Potency [1]	Potency [2]	Potency [3]	Potency (Aromatase (Homo sapiens))	Potency [4]	Potency [5]	Potency [6]	Potency [7]	Potency [8]	Potency [9]	Potency [10]	Potency [11]	Potency [12]	Potency [13]	Potency [14]	Potency [15]	Potency [16]	Potency [17]	Potency [18]	Potency [19]
CCCN	inactive	inactive	inactive	inactive	inactive	inactive	inactive	inactive	inactive	inactive	inactive	inactive	inactive	inactive	–	–	–	–	–	–
COC(=O)/C=C(\C)OP(=O)(OC)OC	–	inactive	inactive	–	inactive	inactive	inactive	inactive	–	–	–	inactive	inactive	–	inactive	inactive	inactive	inactive	–	–
CCCCCCC[CH2][Sn]([Cl])([Cl])[CH2]CCCCCCC	–	24.5 µM (active)	inactive	–	inactive	21.7 µM (active)	inactive	–	–	–	0.863 µM (active)	54.4 µM (active)	30.9 µM (active)	–	54.4 µM (active)	inactive	–	–	–	–
CCC(C)c1cccc(C(C)CC)c1O (centres undefined)	–	inactive	inactive	–	–	inactive	–	inactive	inactive	inactive	–	inactive	inactive	–	61.1 µM (active)	inactive	–	inactive	inactive	inactive
c1ccc(N=NNc2ccccc2)cc1	–	inactive	–	inactive	–	10 µM (active) and 34.4 µM (active)	–	–	–	inactive	9.69 µM (active)	inactive	inactive	inactive	inactive	inactive	–	68.6 µM (active)	inactive	14.2 µM (active) and 54.5 µM (active)
COP(=O)(OC)O/C(=C\Cl)c1cc(Cl)c(Cl)cc1Cl	–	–	inactive	30.6 µM (active)	–	inactive	inactive	–	4.9 µM (active)	–	–	–	inactive	inactive	27.3 µM (active)	inactive	–	68.6 µM (active)	–	–
ClC(Cl)C(Cl)(Cl)Cl	–	inactive	inactive	inactive	inactive	inactive	–	inactive	inactive	inactive	inactive	inactive	inactive	inactive	inactive	inactive	–	inactive	inactive	inactive
[O-][Cl+3]([O-])([O-])O	inactive	inactive	inactive	inactive	inactive	–	inactive	inactive	inactive	inactive	inactive	inactive	inactive	inactive	–	–	–	–	–	–
Cc1c([N+](=O)[O-])cc2c(c1[N+](=O)[O-])C(C)(C)CC2(C)C	–	inactive	inactive	27.3 µM (active)	inactive	inactive	inactive	inactive	inactive	inactive	–	inactive	inactive	inactive	–	inactive	–	15.4 µM (active)	21.9 µM [inconclusive] (active)	–
C#CCC1=C(C)C(OC(=O)C2C(C=C(C)C)C2(C)C)CC1=O (centres undefined)	–	inactive	inactive	–	–	inactive	inactive	–	–	inactive	–	inactive	inactive	–	60.7 µM (active)	–	–	–	–	–
[O]=[Cr](=[O])([OH])[O][Cr](=[O])(=[O])[OH]	–	inactive	inactive	13.3 µM (active) and 2.46 µM (active) and 2.43 µM (active)	inactive	inactive	–	–	–	3.93 µM (active) and 7.74 µM (active)	–	21.9 µM (active) and 30.6 µM (active)	39.3 µM (active) and 43.6 µM (active)	–	–	inactive	inactive	inactive	inactive	inactive
CC(Cc1ccccc1)N(C)Cc1ccco1 (centres undefined)	–	–	–	–	–	–	–	–	inactive	inactive	inactive	inactive	inactive	inactive	–	–	–	–	–	–
CC(C)N(C(=O)SC/C(Cl)=C/Cl)C(C)C	–	–	inactive	–	inactive	inactive	inactive	–	–	inactive	inactive	inactive	inactive	inactive	–	inactive	inactive	inactive	–	inactive
C[C@]12Cc3cn[nH]c3C[C@@H]1CC[C@@H]1[C@@H]2CC[C@@]2(C)[C@H]1CC[C@]2(C)O	–	–	–	–	–	–	–	–	–	–	26.6 µM (active)	inactive	inactive	–	–	–	–	–	–	–
O=C(CCCCl)c1ccc(F)cc1	–	–	–	–	–	–	–	–	inactive	inactive	inactive	inactive	inactive	inactive	–	–	–	–	–	–
CCN(CC)CCc1c[nH]c2ccccc12	–	inactive	inactive	–	inactive	inactive	–	inactive	–	inactive	–	inactive	inactive	–	–	inactive	inactive	inactive	inactive	inactive
Cc1ccc([N+](=O)[O-])[c]2c1[O][Hg]2	–	–	–	–	–	–	–	–	–	2.98 µM (active)	–	4.22 µM (active)	5.31 µM (active)	–	–	–	–	–	–	–
Oc1ccc([C@H]2CNCc3c2ccc(O)c3O)cc1O	–	–	inactive	inactive	inactive	–	inactive	inactive	–	inactive	–	inactive	inactive	inactive	–	inactive	inactive	inactive	inactive	inactive
S=C=NCCc1ccccc1	–	inactive	inactive	inactive	–	54.6 µM (active)	inactive	–	inactive	inactive	–	–	55.1 µM (active)	–	–	inactive	–	–	inactive	54.6 µM (active)
COc1ccc2[nH]cc(CCN(C(C)C)C(C)C)c2c1	–	inactive	inactive	inactive	inactive	22.2 µM (active)	inactive	inactive	–	inactive	–	inactive	inactive	inactive	–	inactive	–	–	–	–
